Reference: PubChem BioAssay
Values without a mark were called inactive. The source made the active and inactive calls. No stated cut-off is given here; in the data, active means inhibition above about 25%; inactive means the rest.

Test: repression of VP16-driven luciferase reporter – cell-based, luminescence, high throughput, counter-screen for SRC1 inhibitor project (AID 588824)
Settings: cell-based VP16 transactivation luciferase luminescence; at 3.6 µM; hits give high values

Row | SMILES | inhibition
1 | CCN(CC(=O)Nc1c(F)cccc1F)C(=O)/C=C/c1ccc(S(=O)(=O)N2CCCCCC2)cc1 | 6.23%
2 | COc1ccc(NC(=O)COc2ccccc2Cc2ccccc2)cc1S(N)(=O)=O | 32.3% (active)
3 | O=C(c1cc(COc2c(F)cccc2F)on1)N1CCC(c2ccncc2)CC1 | 19.7%
4 | COc1ccc(OC)c(S(=O)(=O)NCC(c2ccc3c(c2)OCO3)N2CCOCC2)c1 (stereo not given) | -6.55%
5 | COc1ccc(-n2c(NNC(C)=O)nc3sc4c(c3c2=O)CCCC4)cc1 | 31.6% (active)
6 | O=[N+]([O-])c1ccc(CSc2ccc(S(=O)(=O)N3CCOCC3)cn2)cc1 | 0.46%
7 | Cc1nn(CC(=O)N2CCN(c3cccc(C(F)(F)F)c3)CC2)c(=O)c2cccn12 | 8.52%
8 | COc1ccccc1NC(=O)c1cc(S(=O)(=O)NC2CCCC2)ccc1F | 5.69%
9 | CN1CCc2c(OCc3ccc(F)cc3)cccc2C1=O | -7.17%
10 | COc1ccc(Cl)cc1NC(=O)CN(C)C(=O)c1ccc(COc2ccccc2)cc1 | -12.9%
11 | COc1ccc(-n2c(SC(C)C(=O)Nc3ncc(Cl)cc3Cl)nc3ccccc32)cc1 (stereo not given) | 79.4% (active)
12 | O=C(NC1CCCC1)C(c1ccccc1)N(Cc1ccco1)C(=O)Cc1cccs1 (stereo not given) | 31.5% (active)
13 | CSc1nc2[nH]ncc2c(=O)[nH]1 | 1.46%
14 | CCN1/C(=C2\C(=O)N(C)C(=S)N2c2ccccc2)C=Cc2ccccc21 | 2.2%
15 | CC(C)Cn1c(N)c(C(=O)COC(=O)CC23CC4CC(CC(C4)C2)C3)c(=O)n(C)c1=O | 34.8% (active)
16 | Cc1cccc(C(C)C)c1-n1nnnc1-c1ccccc1 | 13.5%
17 | O=C(N/N=C/c1coc2ccc(Cl)cc2c1=O)c1ccc(O)cc1 | 17.8%
18 | COC(=O)C1CCCCN1C(=O)c1cc(COc2cccc3cnccc23)on1 (stereo not given) | 43.3% (active)
19 | COc1ccccc1CNC(=O)C1CCCN(S(=O)(=O)c2cccc3nsnc23)C1 (stereo not given) | -0.08%
20 | CCNc1nc2c(c(=O)n(C)c(=O)n2C)n1Cc1ccc(Cl)cc1 | 23.4%

Row | SMILES | inhibition
21 | Cc1ccc(NC(=O)CN(C(=O)N2CCN(C)CC2)S(=O)(=O)c2ccc(C)cc2)cc1 | -2.41%
22 | Cc1ccc(S(=O)(=O)N2CCN(C(=O)c3ccc(S(=O)(=O)N4CCCC4)cc3)CC2)cc1 | 9%
23 | COc1ccc2cc3c(N)nn(C(=O)c4cccc([N+](=O)[O-])c4)c3nc2c1 | 36.1% (active)
24 | CN(CC(=O)NNC(=O)Cc1ccccc1F)S(=O)(=O)c1ccc(Cl)cc1 | 4.4%
25 | COc1ccc(C(=O)Nc2ccc(N3CCCCCC3)cc2)cc1S(=O)(=O)N1CCOCC1 | 18.2%
26 | O=C1/C(=N\S(=O)(=O)c2cccs2)C([n+]2ccccc2)=C([O-])c2ccccc21 | 6.99%
27 | Cc1ccc(OCC(=O)Oc2c(C)cccc2C)cc1C | -9.72%
28 | Nc1c(C(=O)c2ccccc2)sc2nsc(SCCN3CCCC3)c12 | -2.2%
29 | CCSc1nnc(NC(=O)C(C)(C(F)(F)F)C(F)(F)F)s1 | 4.32%
30 | CCC(Cc1ccccc1)NC(=O)CCNS(=O)(=O)c1cc(Br)cnc1N (stereo not given) | 5.04%
31 | CCOc1ccc(NC(=S)N2CCC(NC(=O)c3ccco3)CC2)cc1 | -4.78%
32 | COc1ccc(C(=O)n2cc(C(=O)c3cc(C)ccc3O)cn2)cc1OC | -0.92%
33 | CN(C)/C=C/C(=O)c1ccn(S(=O)(=O)c2ccccc2)c1 | -2.37%
34 | Cc1ccc2oc(C(=O)NC3CCS(=O)(=O)C3)cc(=O)c2c1 (stereo not given) | -12.1%
35 | CC(=O)c1c(C)n(-c2ccc(C)cc2)c2ccc(O)cc12 | 19.8%
36 | CCc1ccc(NC(=O)c2ccc(F)c(S(=O)(=O)N(CC)c3ccccc3)c2)cc1 | 13.5%
37 | CCOC(=O)N1CCN(C2=Nc3cccc4cccc2c34)CC1 | -0.04%
38 | COc1ccc(-n2cc(-c3ccccc3)c3c(N4CCOCC4)ncnc32)cc1 | -1.14%
39 | CCN(C(=O)C(C)OC(=O)CCCNC(=O)c1ccc(Cl)cc1)c1ccccc1 (stereo not given) | -2.69%
40 | COc1cc(C=C2CCCC(=Cc3ccc(OCC4CO4)c(OC)c3)C2=O)ccc1OCC1CO1 (stereo not given) | 9.37%
